CHO-K1 Ca antag – counter-screen for M1 antagonists: effect in parental CHO-K1 cells. inhibition, % at 3 µM. 0.6% of 360,000 active. AID 602250. ATP-induced calcium, Fluo-8 fluorescence;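 active means inhibition above a per-plate cutoff, the plate's mean sample inhibition plus 3 SD, cut at about 24% in these data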;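 further: 0% = DMSO plus EC80 ATP and 100% = DMSO alone without ATP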
M1 PAM – human CHRM1 positive allosteric modulation | 0.088% of 360,000 active | activation, % at 3 µM | CHO-K1 hM1, Fluo-8 calcium fluorescence, ACh EC20; 0% = ACh EC20, 100% = maximal ACh | P11229; in the data active means activation above about 19%, passing the limit was not always enough
Target sequence (P11229 whole entry, looked up): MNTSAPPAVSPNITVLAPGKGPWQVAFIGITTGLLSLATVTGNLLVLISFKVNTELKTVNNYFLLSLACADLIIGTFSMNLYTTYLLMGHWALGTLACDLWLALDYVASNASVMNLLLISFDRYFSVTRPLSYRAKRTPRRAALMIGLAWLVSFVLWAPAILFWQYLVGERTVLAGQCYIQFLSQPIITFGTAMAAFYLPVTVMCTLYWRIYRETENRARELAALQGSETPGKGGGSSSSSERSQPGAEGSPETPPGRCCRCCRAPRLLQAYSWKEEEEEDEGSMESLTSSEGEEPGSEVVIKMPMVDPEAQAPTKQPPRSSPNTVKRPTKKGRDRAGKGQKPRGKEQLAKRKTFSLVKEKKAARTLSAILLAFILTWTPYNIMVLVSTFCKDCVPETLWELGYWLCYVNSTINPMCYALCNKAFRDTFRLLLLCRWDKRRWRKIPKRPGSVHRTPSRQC
M1 ag – human M1 muscarinic receptor agonism | CHO-K1 hM1, Fluo-8 calcium fluorescence, agonist mode; 0% DMSO, 100% acetylcholine EC100 | P11229 | activation, % at 3 µM | 0.33% of 360,000 active;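 active means activation above the run's mean compound activation plus 3 SD, cut at about 16% in these data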;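 further: peak over basal fluorescence ratio within a 140 s kinetic read after compound addition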
CHO-K1 Ca ag – nonselective activator or artifact in parental CHO-K1 cells | Fluo-8 calcium fluorescence; scaled to maximal ATP response, vehicle zero | activation, % at 3 µM | 0.48% of 360,000 active; in the data active means activation above about 15%;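 further: untransfected CHO-K1 host cells lacking M1 receptor as counterscreen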
CHRM1 antagonist – antagonists of human M1 muscarinic receptor; P11229; CHO-K1 hM1, Fluo-8 calcium fluorescence, ACh EC80 antagonist; inhibition, % at 3 µM; 1.3% of 360,000 active;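 active means percent inhibition above its own plate's cutoff, namely the mean of that plate's compound wells plus 3 SD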;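 further: peak over basal fluorescence ratio during 140 s after agonist addition; 0% = ACh EC80 plus DMSO and 100% = DMSO alone without agonist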
CHO-K1 Ca PAM – counter-screen for M1 PAMs: effect in parental CHO-K1 cells. 0.02% of 360,000 active. ATP EC20, Fluo-8 calcium fluorescence; 0% at ATP EC20, 100% at ATP max. activation, % at 3 µM;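 active means activation above the run cutoff, the mean activation of all test compounds plus 3 SD, cut at about 40% in these data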;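 further: peak over basal fluorescence ratio in a 140 s read after ATP addition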
The depositor's hits bear a star. This is a sample that favours compounds with a hit; in the whole collection about 2.4% have one here.

SMILES | CHO-K1 Ca antag | M1 PAM | M1 ag | CHO-K1 Ca ag | CHRM1 antagonist | CHO-K1 Ca PAM
COc1cc(-c2nnc3n2CCCCC3)cc(OC)c1OC | -14.2 | 9.8 | -4.0 | 0.9 | -8.4 | 3.7
CCOC(=O)Nc1cccc(OCC(=O)Nc2ccccc2OCC)c1 | 24.1* | -2.9 | -5.3 | 0.8 | -7.5 | -6.4
CN(c1ccccc1)S(=O)(=O)c1ccc(Cl)c(C(=O)Nc2ccncc2)c1 | -14.7 | -10.1 | -0.5 | 15.6* | 19.6 | 0.4
O=C(c1ccc(Cl)cc1)N1CCN(c2cc(=O)[nH]nc2-c2ccccc2)CC1 | 28.1* | 11.5 | 1.8 | 0.2 | 1.4 | -17.0
CCC(C)(C(=O)NC1CCCC1)N(Cc1cccs1)C(=O)c1ccc2c(c1)OCO2 (stereo not drawn) | 2.8 | 0.2 | -5.5 | 16.0* | 6.7 | 18.6
CCCCNc1cc(C)nc(NCc2ccccc2)n1 | 25.9* | -9.8 | 2.9 | 9.5 | 30.0* | -0.4
COc1ccc(CNC(=O)C(c2ccc(C)cc2)N(Cc2cccs2)C(=O)c2ccc3c(c2)OCCO3)cc1 (stereo not drawn) | 4.8 | -12.3 | 3.1 | 6.6 | 18.0 | -4.5
CCOC(=O)c1sc(NC(=O)Nc2ccccc2)cc1C | 29.1* | -17.4 | -3.1 | 16.8* | 32.8 | -0.5
COc1ccccc1CNC(=O)CN(C)S(=O)(=O)c1ccc(Br)s1 | -5.3 | 7.5 | -1.5 | 3.9 | -17.6 | 4.5
Cn1cnc2c1c(=O)n(Cc1ccccc1)c(=O)n2C | -4.0 | 10.7 | -2.2 | 0.6 | -7.6 | 12.0
O=C(c1ccc(Br)c(S(=O)(=O)N2CCOCC2)c1)N1CCN(C/C=C/c2ccccc2)CC1 | -11.2 | -29.4 | -5.6 | 8.2 | 69.9* | 5.3
CCN1C(=O)Cc2cc(S(=O)(=O)NCCc3ccccc3)ccc21 | -14.8 | -1.3 | -1.1 | 2.3 | 9.1 | -24.2
Cc1nc2c(C)cccn2c(=O)c1NC(=O)c1cccc2ccccc12 | -5.0 | 1.6 | -2.1 | 0.8 | 0.1 | 7.7
CC(C)Cn1c(N)c(C(=O)COC(=O)Cc2cccc(C(F)(F)F)c2)c(=O)n(C)c1=O | 22.6 | -18.0 | -2.1 | 10.7 | 37.9* | -27.2
Cc1c(Cl)cccc1NC(=S)N(CCCN1CCOCC1)Cc1cccs1 | -8.6 | -23.7 | -9.3 | 0.9 | 81.6* | 2.8
O=C(Nc1ncccc1O)c1ccc(Cl)c(S(=O)(=O)N2CCCCCC2)c1 | -0.5 | 11.3 | -0.6 | 0.9 | -19.9 | -9.7
O=C(NC1CCCC1)C1CCN(C(=O)c2ccc(Cl)cc2Cl)CC1 | 9.7 | 0.0 | -1.6 | 6.6 | 5.8 | 6.0
CCN(C[C@H]1N[C@@](CC)(C(=O)OC)[C@H]2C(=O)N(C)C(=O)[C@@H]12)S(=O)(=O)c1ccc(OC)cc1 | -7.4 | 6.9 | -2.5 | 0.1 | -3.2 | 8.8
NS(=O)(=O)c1ccc(CCNC(=O)CCCCCn2c(=S)[nH]c3ccc(Br)cc3c2=O)cc1 | 4.3 | -9.4 | 0.1 | 7.2 | 40.9* | 13.5
CCOc1ccccc1NC(=O)C(OC(=O)c1cnc(C)cn1)c1ccccc1 (stereo not drawn) | -12.1 | 6.3 | -3.0 | 0.3 | -9.6 | 46.1*
CCC(=O)Nc1nc(-c2ccc3c(c2)CC(C)N3S(C)(=O)=O)cs1 (stereo not drawn) | -0.2 | -1.1 | -5.0 | 4.3 | -2.1 | 10.7
Fc1ccccc1C1c2[nH]c3ccccc3c2CCN1CCCn1cccn1 (stereo not drawn) | -8.2 | -21.5 | -8.2 | 0.2 | 38.1* | 5.7
Cc1ccc(CNC(=O)c2ccc(Cl)cc2[N+](=O)[O-])cc1 | 26.4* | -9.9 | -4.0 | -0.2 | 13.3 | -8.4
COc1ccc(NC(=O)C2Cc3c(-c4cccc(C(C)=O)c4)ccnc3O2)cc1OC (stereo not drawn) | 23.9* | -5.1 | 6.3 | 2.4 | 6.3 | -16.5
Cc1ccc(C(=O)N/C(=C/c2cccnc2)C(=O)N2CCCCCC2)cc1 | 46.8* | 10.8 | -0.2 | 0.4 | -17.9 | 8.7
SMILES | CHO-K1 Ca antag | M1 PAM | M1 ag | CHO-K1 Ca ag | CHRM1 antagonist | CHO-K1 Ca PAM
CCc1ccc(NC(=O)c2ccc3c(=O)n4c(nc3c2)CCCCC4)cc1 | 7.4 | -6.1 | -2.5 | 3.5 | 6.5 | -4.2
Cn1c(=O)c2c(nc(SCC(=O)N3c4ccccc4CCc4ccccc43)n2C)n(C)c1=O | 21.5 | -11.9 | -2.0 | -0.6 | 19.2 | -11.0
COc1ncnc2c1ncn2CCCN1CCN(c2ccccn2)CC1 | 4.7 | 6.5 | -11.2 | 0.8 | -9.0 | 9.7
CC(C)CNC(=S)N(CCCO)Cc1cc2cc3c(cc2[nH]c1=O)OCO3 | -8.3 | 9.5 | -4.1 | 1.3 | -8.3 | 21.1
O=C(Nc1ccccc1Cl)c1cc(C2CCCCN2S(=O)(=O)c2ccc(F)cc2F)on1 (stereo not drawn) | -5.6 | 3.3 | -3.3 | 0.4 | -21.6 | -10.2
O=C(Nc1ccccc1)c1cc(S(=O)(=O)NCc2ccncc2)ccc1Cl | 23.7* | -5.3 | 7.5 | 13.5 | 20.4 | -12.2
CCCCCN(C(=O)CCC(=O)OCCOc1cccc(Cl)c1)c1c(N)n(CCCC)c(=O)[nH]c1=O | -5.8 | 9.6 | -3.1 | 0.3 | -9.0 | 12.7
CN1CCCN=C1COC(=O)C(O)(c1ccccc1)C1CCCCC1 (stereo not drawn) | 2.2 | -26.3 | -7.6 | 0.1 | 99.0* | -9.7
CCOC(=O)c1[nH]ncc1CN1CCCC(C(=O)c2ccc(SC)cc2)C1 (stereo not drawn) | 5.7 | -5.8 | -14.1 | 0.2 | 2.8 | -3.9
C[C@@H]1CCCCO[C@H](CN(C)S(=O)(=O)c2cccs2)[C@@H](C)CN([C@H](C)CO)C(=O)c2cc(NC(=O)C3CCCCC3)ccc2O1 | -7.2 | -0.9 | -8.2 | 1.4 | 0.4 | 19.8
CCOC(=O)c1c(NC(=O)CSc2nnc(-c3ccccc3C)n2C)sc(C(C)=O)c1C | 20.8 | -18.6 | -3.6 | 1.8 | 46.4* | -9.2
CSCCC(NS(=O)(=O)c1ccc2c(c1)OCCO2)C(=O)N(C)Cc1ccc(F)cc1 (stereo not drawn) | 0.2 | -7.1 | -0.8 | 8.6 | 16.5 | 4.6
CCOc1ccc(-c2c(=O)n(OCc3ccc([N+](=O)[O-])cc3)c3ccccc3[n+]2[O-])c(OCC)c1 | 4.6 | 9.2 | 6.7 | 19.6* | -7.5 | 13.8
COc1ccc(C(=O)NCC(=O)OCC(=O)N2CC(C)OC(C)C2)cc1OC (stereo not drawn) | -4.6 | 2.9 | -3.0 | 0.5 | -13.5 | 7.4
Cc1ccc(C(=O)Oc2ccccc2N2CCOCC2)cc1 | -4.2 | 0.7 | -1.9 | 19.7* | -3.5 | 7.6
COC(C[C@@H]1O[C@H]1C(=O)COCc1ccccc1)OC | -13.4 | 29.9* | 3.1 | 0.6 | -21.5 | 7.8
O=C(COC(=O)C1CCN(c2ccc(C(F)(F)F)cn2)CC1)Nc1ncc(Cl)cc1Cl | -2.0 | 7.5 | -1.1 | -0.1 | 0.0 | 0.8
COc1ccccc1C(CNC(=O)COc1cc(C)ccc1Cl)N1CCCC1 (stereo not drawn) | -1.3 | -26.3 | -7.0 | 0.6 | 61.8* | 5.4
COC(=O)c1ccc(/C=N\NC(=O)CC(=O)NCCc2ccccc2)cc1 | 14.7 | 6.8 | -7.4 | 17.4* | -1.9 | 1.6
O=C(COc1ccccc1)NC(=S)Nc1cccc2c(O)cccc12 | -5.9 | 3.2 | 19.1* | 6.9 | 2.5 | 4.7
CN(CC(=O)Nc1ccccc1Cl)C(=O)COC(=O)C1=COCCO1 | 5.8 | -6.0 | -0.5 | 0.5 | 20.9 | -18.1
